Assay results reported in the supplement of paper PMC11732987, “Enantioselective OTUD7B fragment discovery through chemoproteomics screening and high-throughput optimisation” (Communications Chemistry, 2025).
A number with no mark means an inactive call.

How the values were obtained:
Experiment in all cases: log2 ratio of Biotin-Ahx-Ub-VS probe labelling (fragment/DMSO); higher = less target engagement (more negative = stronger competition), active = hit call of the paper (q ≤ 0.05, log2 ratio ≤ -1)
Details in all cases: compound concentration: 200 uM; treatment time: 3 h
OTUD6B = target: T1, OTUD6B (UniProt Q8N6M0)
T1 sequence (whole entry): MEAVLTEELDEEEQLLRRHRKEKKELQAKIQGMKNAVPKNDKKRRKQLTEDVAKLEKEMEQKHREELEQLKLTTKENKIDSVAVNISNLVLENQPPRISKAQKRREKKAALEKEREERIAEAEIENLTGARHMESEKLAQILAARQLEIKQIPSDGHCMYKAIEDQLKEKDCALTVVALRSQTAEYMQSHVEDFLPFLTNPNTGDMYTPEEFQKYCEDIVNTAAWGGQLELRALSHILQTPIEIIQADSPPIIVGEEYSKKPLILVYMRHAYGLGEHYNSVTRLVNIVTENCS
In short: (§1)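 HEK293T lysate in Tris/CHAPS/IGEPAL buffer with protease inhibitors (495 µg per sample) was given fragment at 200 µM or vehicle for 3 h, in triplicate. It then received Biotin-Ahx-Ub-VS at 0.5 µM final for 1 h. Labelled DUBs were NeutrAvidin-enriched, digested with LysC and trypsin, and run by diaPASEF LC-MS/MS. Values are average log2 fragment/vehicle ratios by unpaired t-test on global-median-normalised Spectronaut quantities of proteins with ≥2 unique peptides.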

OTUD7B = target: T2, OTUD7B (UniProt Q6GQQ9)
T2 sequence (whole entry): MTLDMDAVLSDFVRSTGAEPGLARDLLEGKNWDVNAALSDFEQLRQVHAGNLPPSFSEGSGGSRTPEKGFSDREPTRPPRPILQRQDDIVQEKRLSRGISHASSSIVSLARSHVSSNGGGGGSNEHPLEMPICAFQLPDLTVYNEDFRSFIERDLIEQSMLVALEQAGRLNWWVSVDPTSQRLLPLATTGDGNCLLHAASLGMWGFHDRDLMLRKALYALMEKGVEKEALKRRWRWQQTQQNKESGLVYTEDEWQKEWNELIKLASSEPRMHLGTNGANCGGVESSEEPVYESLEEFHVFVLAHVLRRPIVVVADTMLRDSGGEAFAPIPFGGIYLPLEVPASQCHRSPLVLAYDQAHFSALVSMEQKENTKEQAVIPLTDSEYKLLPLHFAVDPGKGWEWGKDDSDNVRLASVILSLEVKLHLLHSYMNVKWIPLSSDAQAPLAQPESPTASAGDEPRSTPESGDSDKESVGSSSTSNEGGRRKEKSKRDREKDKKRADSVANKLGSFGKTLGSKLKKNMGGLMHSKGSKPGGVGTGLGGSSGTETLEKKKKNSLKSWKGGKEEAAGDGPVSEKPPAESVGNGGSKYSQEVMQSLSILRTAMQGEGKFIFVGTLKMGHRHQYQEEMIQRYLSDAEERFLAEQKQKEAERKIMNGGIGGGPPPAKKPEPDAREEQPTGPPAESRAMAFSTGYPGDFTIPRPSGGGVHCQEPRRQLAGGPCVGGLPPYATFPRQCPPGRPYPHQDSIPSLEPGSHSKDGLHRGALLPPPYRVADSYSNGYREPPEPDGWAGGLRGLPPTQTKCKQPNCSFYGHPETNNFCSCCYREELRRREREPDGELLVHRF
In short: as §1

PRPF8 = PRPF8 (UniProt Q6P2Q9)
In short: as §1

PSMD7 = target: T3, PSMD7 (UniProt P51665)
T3 sequence (whole entry): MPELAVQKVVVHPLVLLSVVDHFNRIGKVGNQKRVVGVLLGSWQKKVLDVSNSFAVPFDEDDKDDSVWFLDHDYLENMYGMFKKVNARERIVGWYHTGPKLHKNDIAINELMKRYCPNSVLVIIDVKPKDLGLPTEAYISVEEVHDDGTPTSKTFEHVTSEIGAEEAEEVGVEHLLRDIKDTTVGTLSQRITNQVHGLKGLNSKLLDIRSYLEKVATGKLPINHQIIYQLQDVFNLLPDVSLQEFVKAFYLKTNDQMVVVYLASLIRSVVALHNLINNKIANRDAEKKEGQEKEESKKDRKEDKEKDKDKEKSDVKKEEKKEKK
In short: as §1

UCHL1 = UCHL1 (UniProt P09936)
In short: as §1

UCHL3 = target: T4, UCHL3 (UniProt P15374)
T4 sequence (whole entry): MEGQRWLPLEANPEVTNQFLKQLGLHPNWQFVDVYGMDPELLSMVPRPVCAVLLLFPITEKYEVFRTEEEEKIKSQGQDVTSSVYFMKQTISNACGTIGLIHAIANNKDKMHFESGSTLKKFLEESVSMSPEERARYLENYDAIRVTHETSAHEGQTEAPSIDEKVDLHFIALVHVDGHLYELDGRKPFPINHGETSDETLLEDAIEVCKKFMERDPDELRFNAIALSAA
In short: as §1

UCHL5 = target: T5, UCHL5 (UniProt Q9Y5K5)
T5 sequence (whole entry): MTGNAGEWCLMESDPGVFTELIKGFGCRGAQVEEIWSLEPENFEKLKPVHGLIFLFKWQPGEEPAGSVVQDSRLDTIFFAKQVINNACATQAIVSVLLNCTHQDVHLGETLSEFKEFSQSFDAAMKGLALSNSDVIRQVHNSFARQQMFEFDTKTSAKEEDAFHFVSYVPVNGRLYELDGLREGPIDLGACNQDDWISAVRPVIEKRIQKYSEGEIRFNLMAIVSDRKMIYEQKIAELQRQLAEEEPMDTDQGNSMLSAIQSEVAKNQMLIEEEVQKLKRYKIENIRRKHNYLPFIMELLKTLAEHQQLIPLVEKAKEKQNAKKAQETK
In short: as §1

USP10 = USP10 (UniProt Q14694)
In short: as §1

USP15 = target: T6, USP15 (UniProt Q9Y4E8)
T6 sequence (whole entry): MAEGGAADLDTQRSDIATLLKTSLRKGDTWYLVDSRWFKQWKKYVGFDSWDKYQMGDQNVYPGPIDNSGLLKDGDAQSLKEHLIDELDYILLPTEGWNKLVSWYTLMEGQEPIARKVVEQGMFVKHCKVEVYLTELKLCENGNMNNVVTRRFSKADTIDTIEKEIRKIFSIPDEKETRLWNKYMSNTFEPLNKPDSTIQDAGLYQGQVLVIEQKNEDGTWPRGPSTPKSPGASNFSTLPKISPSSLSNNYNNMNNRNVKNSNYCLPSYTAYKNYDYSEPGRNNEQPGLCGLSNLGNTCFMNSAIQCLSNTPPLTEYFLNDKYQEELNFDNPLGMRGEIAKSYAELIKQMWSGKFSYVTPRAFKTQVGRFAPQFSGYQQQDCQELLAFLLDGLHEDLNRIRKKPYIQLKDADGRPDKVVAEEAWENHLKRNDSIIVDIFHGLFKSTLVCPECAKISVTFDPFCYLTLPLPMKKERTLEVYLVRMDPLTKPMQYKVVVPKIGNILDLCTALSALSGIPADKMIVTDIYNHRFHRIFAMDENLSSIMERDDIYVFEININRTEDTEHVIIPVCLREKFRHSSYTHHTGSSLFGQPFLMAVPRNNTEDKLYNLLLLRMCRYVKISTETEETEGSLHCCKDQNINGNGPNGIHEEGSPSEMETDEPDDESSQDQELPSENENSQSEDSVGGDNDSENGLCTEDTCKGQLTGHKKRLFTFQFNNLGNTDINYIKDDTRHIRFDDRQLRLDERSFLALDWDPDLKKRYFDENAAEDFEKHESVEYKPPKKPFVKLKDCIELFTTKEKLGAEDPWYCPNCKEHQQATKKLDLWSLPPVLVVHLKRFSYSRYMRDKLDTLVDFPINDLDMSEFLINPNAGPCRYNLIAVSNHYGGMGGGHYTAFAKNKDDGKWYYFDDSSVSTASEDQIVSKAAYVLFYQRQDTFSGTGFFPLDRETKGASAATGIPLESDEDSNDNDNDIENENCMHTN
In short: as §1

USP16 = USP16 (UniProt Q9Y5T5)
In short: as §1

Chain of USP16 (Q9Y5T5 whole entry, looked up): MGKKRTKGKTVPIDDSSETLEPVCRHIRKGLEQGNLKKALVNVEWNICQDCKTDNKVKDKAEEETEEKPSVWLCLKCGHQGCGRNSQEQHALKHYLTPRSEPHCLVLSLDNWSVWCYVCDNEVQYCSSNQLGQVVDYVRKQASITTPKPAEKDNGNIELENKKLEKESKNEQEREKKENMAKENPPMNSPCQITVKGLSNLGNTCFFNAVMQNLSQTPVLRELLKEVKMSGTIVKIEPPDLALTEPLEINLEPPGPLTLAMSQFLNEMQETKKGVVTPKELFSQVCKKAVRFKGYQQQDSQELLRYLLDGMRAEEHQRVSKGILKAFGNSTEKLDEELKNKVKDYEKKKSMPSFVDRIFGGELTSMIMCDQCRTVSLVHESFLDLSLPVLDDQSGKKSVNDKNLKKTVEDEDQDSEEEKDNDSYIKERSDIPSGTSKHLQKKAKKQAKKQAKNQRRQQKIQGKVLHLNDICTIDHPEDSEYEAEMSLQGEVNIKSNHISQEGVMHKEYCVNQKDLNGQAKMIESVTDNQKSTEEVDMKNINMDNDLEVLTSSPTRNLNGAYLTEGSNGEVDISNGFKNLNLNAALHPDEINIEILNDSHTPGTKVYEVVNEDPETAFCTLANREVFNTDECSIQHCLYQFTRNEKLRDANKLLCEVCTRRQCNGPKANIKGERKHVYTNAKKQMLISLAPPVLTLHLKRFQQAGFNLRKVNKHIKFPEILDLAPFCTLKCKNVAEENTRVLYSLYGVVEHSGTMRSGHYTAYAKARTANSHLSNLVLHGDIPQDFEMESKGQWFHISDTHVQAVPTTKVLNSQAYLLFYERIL
Chain of UCHL1 (P09936 whole entry, looked up): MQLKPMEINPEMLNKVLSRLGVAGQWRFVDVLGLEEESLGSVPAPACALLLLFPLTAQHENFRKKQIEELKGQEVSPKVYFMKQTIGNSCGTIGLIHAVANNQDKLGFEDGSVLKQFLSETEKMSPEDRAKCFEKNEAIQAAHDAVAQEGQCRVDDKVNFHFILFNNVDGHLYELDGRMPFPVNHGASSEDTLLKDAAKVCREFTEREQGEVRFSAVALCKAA
Chain of USP10 (Q14694 whole entry): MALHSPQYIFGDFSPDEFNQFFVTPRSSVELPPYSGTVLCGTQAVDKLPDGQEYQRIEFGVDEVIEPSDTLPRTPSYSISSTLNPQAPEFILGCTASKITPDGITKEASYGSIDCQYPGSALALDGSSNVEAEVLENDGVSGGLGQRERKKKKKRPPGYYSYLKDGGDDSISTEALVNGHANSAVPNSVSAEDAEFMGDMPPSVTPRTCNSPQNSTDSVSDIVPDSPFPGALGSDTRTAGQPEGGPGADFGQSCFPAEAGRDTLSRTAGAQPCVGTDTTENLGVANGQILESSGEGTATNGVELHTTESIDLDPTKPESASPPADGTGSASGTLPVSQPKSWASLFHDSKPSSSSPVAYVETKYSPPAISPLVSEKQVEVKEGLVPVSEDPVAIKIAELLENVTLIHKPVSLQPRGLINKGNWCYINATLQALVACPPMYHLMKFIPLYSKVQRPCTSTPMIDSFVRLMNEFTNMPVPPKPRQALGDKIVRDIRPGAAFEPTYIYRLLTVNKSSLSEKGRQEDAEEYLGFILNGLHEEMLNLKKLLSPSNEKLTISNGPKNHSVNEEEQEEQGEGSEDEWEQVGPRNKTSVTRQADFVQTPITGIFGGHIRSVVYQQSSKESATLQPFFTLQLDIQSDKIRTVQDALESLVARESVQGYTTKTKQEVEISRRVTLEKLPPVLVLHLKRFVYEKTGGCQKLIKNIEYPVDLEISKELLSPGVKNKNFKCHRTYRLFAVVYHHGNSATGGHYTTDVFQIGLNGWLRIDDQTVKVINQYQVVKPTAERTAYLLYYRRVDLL

O=C(CCl)N1CCN(c2nc3ccccc3o2)CC1
log2 ratio of Biotin-Ahx-Ub-VS probe labelling (OTUD6B): -0.147
log2 ratio of Biotin-Ahx-Ub-VS probe labelling (OTUD7B): -0.25
log2 ratio of Biotin-Ahx-Ub-VS probe labelling (PRPF8): 0.299
log2 ratio of Biotin-Ahx-Ub-VS probe labelling (PSMD7): -0.247
log2 ratio of Biotin-Ahx-Ub-VS probe labelling (UCHL1): -1.49 (active)
log2 ratio of Biotin-Ahx-Ub-VS probe labelling (UCHL3): -0.125
log2 ratio of Biotin-Ahx-Ub-VS probe labelling (UCHL5): -0.319
log2 ratio of Biotin-Ahx-Ub-VS probe labelling (USP10): -0.131
log2 ratio of Biotin-Ahx-Ub-VS probe labelling (USP15): -0.407
log2 ratio of Biotin-Ahx-Ub-VS probe labelling (USP16): -0.379
